# Data taken from PubChem BioAssay AID1159580 (chemical genetic matrix, 2015).
# Values joined by “and” are separate entries in the source; they are usually repeats but may differ in a detail not shown here. Equal entries are not always repeated. Screen size: about 5,500 compounds; about 2,000 (36%) were called active. Not shown: some 18% with an inconclusive outcome. The list shows a part of the results. A number with no mark means an inactive call. Rule as the data show it: active = normalized growth mostly below about 0.91 (no sharp cut-off); inconclusive = no clear call, values can overlap the other calls; inactive = mostly above about 0.92.
# Assay: chemical genetic growth profiling, strain panel (AID 1159580);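 also: tested at 20 µM; growth read once vehicle control cultures reached saturation at 30 °C; 1 = growth at the plate median or of vehicle wells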
# Settings: S. cerevisiae deletion strains, growth OD
smiles,measurement,setting,value
CC(CCC(=O)O)[C@H]1CCC2C3CC[C@@H]4CC(=O)CC[C@]4(C)C3C=C[C@@]21C (stereo not given in full),normalized growth,"locus YBR021W, strain FUR4, stronger effect = lower value",0.906
same,normalized growth,"locus YBR229C, strain ROT2, stronger effect = lower value",1.03
same,normalized growth,"locus YCL029C, strain bik1, stronger effect = lower value",0.984
same,normalized growth,"locus YDL035C, strain GPR1, stronger effect = lower value",0.832 (active)
same,normalized growth,"locus YDL074C, strain BRE1, stronger effect = lower value",0.992
same,normalized growth,"locus YDL101C, strain DUN1, stronger effect = lower value",1.02
same,normalized growth,"locus YDL185W, strain tfp1, stronger effect = lower value",1.02
same,normalized growth,"locus YDL192W, strain arf1, stronger effect = lower value",1
same,normalized growth,"locus YDR101C, strain arx1, stronger effect = lower value",0.967
same,normalized growth,"locus YDR162C, strain NBP2, stronger effect = lower value",0.999
same,normalized growth,"locus YDR318W, strain mcm21, stronger effect = lower value",0.982
same,normalized growth,"locus YDR388W, stronger effect = lower value",1.01
same,normalized growth,"locus YDR502C, strain sam2, stronger effect = lower value",0.928
same,normalized growth,"locus YEL061C, strain CIN8, stronger effect = lower value",1.03
same,normalized growth,"locus YER110C, stronger effect = lower value",1.05
same,normalized growth,"locus YER155C, strain BEM2, stronger effect = lower value",1.06
same,normalized growth,"locus YER167W, strain BCK2, stronger effect = lower value",1.05
same,normalized growth,"locus YGL078C, strain dbp3, stronger effect = lower value",0.87 (active)
same,normalized growth,"locus YGL086W, strain mad1, stronger effect = lower value",0.971
same,normalized growth,"locus YGL248W, strain PDE1, stronger effect = lower value",0.963
same,normalized growth,"locus YGR078C, strain PAC10, stronger effect = lower value",1.02
same,normalized growth,"locus YGR135W, strain pre9, stronger effect = lower value",0.953
same,normalized growth,"locus YGR229C, strain SMI1, stronger effect = lower value",0.904
same,normalized growth,"locus YGR252W, strain gcn5, stronger effect = lower value",0.779
same,normalized growth,"locus YHR030C, strain SLT2, stronger effect = lower value",1.06 and 0.918
same,normalized growth,"locus YHR079C, strain IRE1 (second series), stronger effect = lower value",1.03
same,normalized growth,"locus YHR079C, strain IRE1, stronger effect = lower value",0.944
same,normalized growth,"locus YHR094C, strain hxt1, stronger effect = lower value",1.03
same,normalized growth,"locus YHR129C, strain ARP1, stronger effect = lower value",1.04
same,normalized growth,"locus YHR200W, strain rpn10, stronger effect = lower value",1.03
same,normalized growth,"locus YIL066C, strain RNR3, stronger effect = lower value",1.02
same,normalized growth,"locus YIL073C, strain SPO22, stronger effect = lower value",0.955
same,normalized growth,"locus YIL125W, strain kgd1, stronger effect = lower value",0.98
same,normalized growth,"locus YIR030C, strain dcg1, stronger effect = lower value",1.02
same,normalized growth,"locus YJL095W, strain BCK1, stronger effect = lower value",0.959 and 0.937
same,normalized growth,"locus YJL134W, strain LCB3, stronger effect = lower value",1.05
same,normalized growth,"locus YJL168C, strain set2, stronger effect = lower value",1.03
same,normalized growth,"locus YJL187C, strain SWE1 (second series), stronger effect = lower value",0.986
same,normalized growth,"locus YJR043C, strain POL32, stronger effect = lower value",0.985
same,normalized growth,"locus YJR066W, strain TOR1, stronger effect = lower value",0.893
same,normalized growth,"locus YKL009W, strain mrt4, stronger effect = lower value",0.809 (active)
same,normalized growth,"locus YKL068W, stronger effect = lower value",1.04
same,normalized growth,"locus YKL085W, strain MDH1 (second series), stronger effect = lower value",1.03
same,normalized growth,"locus YKL085W, strain MDH1, stronger effect = lower value",1.03
same,normalized growth,"locus YKL190W, strain CNB1, stronger effect = lower value",1.04
same,normalized growth,"locus YKR001C, strain vps1, stronger effect = lower value",0.955
same,normalized growth,"locus YLR039C, strain RIC1, stronger effect = lower value",0.953
same,normalized growth,"locus YLR058C, strain SHM2, stronger effect = lower value",1.01
same,normalized growth,"locus YLR102C, strain apc9, stronger effect = lower value",1.03
same,normalized growth,"locus YLR113W, strain HOG1, stronger effect = lower value",0.882
same,normalized growth,"locus YLR262C, strain YPT6, stronger effect = lower value",0.895
same,normalized growth,"locus YLR268W, strain sec22, stronger effect = lower value",0.949
same,normalized growth,"locus YLR330W, strain CHS5, stronger effect = lower value",1.04
same,normalized growth,"locus YLR342W, strain FKS1 (second series), stronger effect = lower value",0.87
same,normalized growth,"locus YLR371W, strain rom2, stronger effect = lower value",1.05
same,normalized growth,"locus YLR418C, strain cdc73, stronger effect = lower value",0.889
same,normalized growth,"locus YML016C, strain PPZ1, stronger effect = lower value",1.04
same,normalized growth,"locus YML032C, strain rad52, stronger effect = lower value",0.959
same,normalized growth,"locus YML124C, strain tub3, stronger effect = lower value",1.04
same,normalized growth,"locus YMR078C, strain ctf18, stronger effect = lower value",1.03
same,normalized growth,"locus YMR223W, strain ubp8, stronger effect = lower value",0.969
same,normalized growth,"locus YMR307W, strain GAS1, stronger effect = lower value",0.875
same,normalized growth,"locus YNL067W, strain RPL9B, stronger effect = lower value",0.971
same,normalized growth,"locus YNL153C, strain GIM3, stronger effect = lower value",0.966
same,normalized growth,"locus YNL183C, strain NPR1, stronger effect = lower value",0.883
same,normalized growth,"locus YNL233W, strain BNI4, stronger effect = lower value",1.02
same,normalized growth,"locus YNL250W, strain rad50, stronger effect = lower value",1
same,normalized growth,"locus YNL271C, strain bni1, stronger effect = lower value",0.992
same,normalized growth,"locus YNL298W, strain CLA4, stronger effect = lower value",0.926
same,normalized growth,"locus YNL307C, strain MCK1, stronger effect = lower value",1.02
same,normalized growth,"locus YNL322C, strain KRE1, stronger effect = lower value",1.04
same,normalized growth,"locus YNR052C, strain pop2, stronger effect = lower value",0.931
same,normalized growth,"locus YOL006C, strain TOP1, stronger effect = lower value",0.944
same,normalized growth,"locus YOL012C, strain htz1",1.95
same,normalized growth,"locus YOL147C, strain pex11, stronger effect = lower value",1.03
same,normalized growth,"locus YOR061W, strain CKA2, stronger effect = lower value",1.01
same,normalized growth,"locus YOR069W, strain VPS5, stronger effect = lower value",1.02
same,normalized growth,"locus YOR136W, strain idh2, stronger effect = lower value",1.03
same,normalized growth,"locus YOR144C, strain elg1, stronger effect = lower value",0.988
same,normalized growth,"locus YOR184W, strain ser1, stronger effect = lower value",0.795 (active)
same,normalized growth,"locus YOR231W, strain MKK1, stronger effect = lower value",0.913
same,normalized growth,"locus YOR316C, strain cot1, stronger effect = lower value",1.03
same,normalized growth,"locus YPL055C, strain LGE1, stronger effect = lower value",1.01
same,normalized growth,"locus YPL241C, strain CIN2, stronger effect = lower value",1.04
same,normalized growth,"locus YPL256C, strain CLN2, stronger effect = lower value",0.963
same,normalized growth,"locus YPR119W, strain clb2, stronger effect = lower value",1.05
same,normalized growth,"locus YPR141C, strain kar3, stronger effect = lower value",1.05
same,normalized growth,"locus YPR163C, strain tif3, stronger effect = lower value",1
same,normalized growth,"locus YPR167C, strain met16, stronger effect = lower value",1.01
same,normalized growth,"strain wtn01, stronger effect = lower value",0.931
